Assay results published in PubChem BioAssay AID1159580 (chemical genetic matrix, 2015).
In all, about 5,500 compounds went through this assay and about 2,000 (36%) were called active. Not shown: some 18% with an inconclusive outcome. Rule as the data show it: active = normalized growth mostly below about 0.91 (no sharp cut-off); inconclusive = no clear call, values can overlap the other calls; inactive = mostly above about 0.92. The list shows a part of the results.

Assay: chemical genetic growth profiling, strain panel (AID 1159580);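 also: tested at 20 µM; growth read once vehicle control cultures reached saturation at 30 °C; 1 = growth at the plate median or of vehicle wells; lower values mean less growth of the strain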
Details: S. cerevisiae deletion strains, growth OD

Measured: normalized growth

CCCN1CCC[C@@H]2Cc3[nH]ncc3C[C@H]21
inactive: locus YAL013W, strain DEP1, hits give low values 0.989 | locus YAL040C, strain CLN3, hits give low values 1.02 | locus YCL061C, strain MRC1 (second series), hits give low values 1 | locus YDR363W, strain ESC2, hits give low values 1.01 | locus YER002W, strain NOP16, hits give low values 1.01 | locus YMR263W, strain SAP30, hits give low values 0.994 | locus YMR307W, strain GAS1, hits give low values 0.985 | locus YNL128W, strain TEP1, hits give low values 1.02 | locus YNL175C, strain NOP13, hits give low values 1 | locus YNL197C, strain WHI3, hits give low values 1.02 | locus YNL224C, strain SQS1, hits give low values 1.01 | locus YNL322C, strain KRE1, hits give low values 1.01 | locus YOR083W, strain WHI5 (second series), hits give low values 1.02

O=C(Oc1ccc2ccccc2c1C1SCCS1)c1ccc([N+](=O)[O-])o1
inactive: locus YAR019C, strain CDC15, hits give low values 0.952 | locus YBL105C, strain PKC1, hits give low values 0.958 | locus YBR135W, strain CKS1, hits give low values 0.966 | locus YBR136W, strain MEC1, hits give low values 0.957 | locus YBR160W, strain CDC28, hits give low values 0.947 | locus YDL017W, strain CDC7, hits give low values 0.958 | locus YDL028C, strain MPS1, hits give low values 0.942 | locus YDL101C, strain DUN1, hits give low values 0.943 | locus YDL108W, strain KIN28, hits give low values 0.955 | locus YDL132W, strain cdc53, hits give low values 0.973 | locus YDL214C, strain PRR2, hits give low values 0.912 | locus YDR052C, strain DBF4, hits give low values 0.973 | locus YDR054C, strain cdc34, hits give low values 0.97 | locus YDR226W, strain ADK1, hits give low values 0.933 | locus YDR477W, strain SNF1, hits give low values 0.901 | locus YER123W, strain YCK3, hits give low values 0.907 | locus YER133W, strain GLC7, hits give low values 0.953 | locus YFL009W, strain cdc4, hits give low values 0.964 | locus YFL029C, strain CAK1, hits give low values 0.948 | locus YFR003C, strain YPI1, hits give low values 0.957 | locus YFR019W, strain FAB1, hits give low values 0.923 | locus YFR028C, strain CDC14, hits give low values 0.946 | locus YGR040W, strain KSS1, hits give low values 0.919 | locus YGR052W, strain FMP48, hits give low values 0.966 | locus YGR092W, strain DBF2, hits give low values 0.86 | locus YHR079C, strain IRE1, hits give low values 0.89 | locus YHR082C, strain KSP1, hits give low values 0.936 | locus YHR205W, strain SCH9, hits give low values 0.768 | locus YIL147C, strain SLN1, hits give low values 0.93 | locus YJL095W, strain BCK1, hits give low values 0.855 | locus YJL128C, strain PBS2, hits give low values 0.842 | locus YJL157C, strain FAR1, hits give low values 0.92 | locus YJR016C, strain ILV3, hits give low values 0.958 | locus YJR066W, strain TOR1 (second series), hits give low values 0.919 | locus YJR066W, strain TOR1, hits give low values 0.879 | locus YKL048C, strain ELM1, hits give low values 0.925 | locus YKL067W, strain YNK1, hits give low values 0.909 | locus YKL101W, strain HSL1, hits give low values 0.894 | locus YKL193C, strain SDS22, hits give low values 0.952 | locus YKL203C, strain TOR2, hits give low values 1.02 | locus YLR133W, strain CKI1, hits give low values 0.919 | locus YLR403W, strain SFP1, hits give low values 0.919 | locus YML070W, strain DAK1, hits give low values 0.907 | locus YMR001C, strain CDC5, hits give low values 0.94 | locus YMR205C, strain PFK2 (second series), hits give low values 0.938 | locus YMR277W, strain FCP1, hits give low values 0.937 | locus YNL006W, strain LST8, hits give low values 0.955 | locus YNL020C, strain ARK1, hits give low values 0.917 | locus YNL161W, strain CBK1, hits give low values 0.957 | locus YNL183C, strain NPR1, hits give low values 0.951 | locus YNL207W, strain RIO2, hits give low values 0.963 | locus YNL222W, strain SSU72, hits give low values 0.939 | locus YNL307C, strain MCK1 (second series), hits give low values 0.901 | locus YOL078W, strain AVO1, hits give low values 0.962 | locus YOL136C, strain PFK27, hits give low values 0.886 | locus YOR061W, strain CKA2, hits give low values 0.921 | locus YOR119C, strain RIO1, hits give low values 0.973 | locus YOR231W, strain MKK1, hits give low values 0.878 | locus YOR329C, strain SCD5, hits give low values 0.957 | locus YPL031C, strain PHO85, hits give low values 0.917 | locus YPL153C, strain RAD53, hits give low values 0.909 | locus YPL204W, strain HRR25, hits give low values 0.906 | locus YPL209C, strain IPL1, hits give low values 0.964 | locus YPR025C, strain CCL1, hits give low values 0.961 | locus YPR106W, strain ISR1, hits give low values 0.939 | locus YPR111W, strain DBF20, hits give low values 0.913 | strain NNK1, hits give low values 0.941 | strain TSCII, hits give low values 0.954
active: locus YHR030C, strain SLT2, hits give low values 0.698 | locus YLR113W, strain HOG1, hits give low values 0.702 | locus YPL256C, strain CLN2, hits give low values 0.807
